# Vaccinia mCherry – vaccinia inhibition (mCherry reporter). Potency, µM (top dose mostly 36.5 µM), for inactives: top-dose activity change, negative = inhibition, actives largely listed as inhibitors. AID 720579. hit rate 0.63% among 310,000. Vaccinia virus mCherry reporter infection, fluorescence; calls by dose curve; tested in A549 cells; note: nearly all actives have a fitted effect of over 35% in size
# HCV inh – HCV inhibition; Huh7.5.1 HCVcc-Cre infection, luciferase reporter, 44 h; Potency, µM (doses to about 41.8 µM), for inactives: at the top dose activity change, negative = inhibition, most hits filed as inhibitors; hit rate 3.4% among 340,000; AID 651820; active = well fitted inhibition curve with a large enough effect; inconclusive = small, poorly fitted or top-dose-only effect, or another doubt; inactive = no such curve, though single readings can be large or run the other way
#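 Seed cells (1,000/well) for 4 h; treat with compound and infect with HCVcc-Cre, moi about 0.5. Incubate 44 h, then detect luciferase activity.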
# VACV Venus inh – inhibitors of vaccinia virus (Venus reporter); Vaccinia virus Venus reporter expression, fluorescence; Potency, µM (doses to about 36.5 µM), for inactives: at the highest dose activity change, negative = inhibition, actives largely listed as inhibitors; hit rate 0.46% among 330,000; AID 720580; calls by dose curve; tested in A549 cells; note: nearly all actives have a fitted effect of over 30% in size
# LASV entry inh – Lassa virus entry inhibition; hit rate 1.2% among 300,000; Potency, µM (series often up to 37.9 µM), for the others: at the top dose activity change, negative = inhibition, actives largely listed as inhibitors; Lassa virus pseudotype entry inhibition, cell reporter; calls by dose curve; tested in HEK293 cells; note: nearly all actives have a fitted effect of over 50% in size
# MARV entry inh – Marburg virus entry inhibition | Marburg virus pseudotyped entry inhibition, cell reporter | Potency, µM (highest dose often 37.8 µM), for inactives: top-dose activity change, negative = inhibition, most hits filed as inhibitors | hit rate 1.8% among 300,000; calls by dose curve; tested in HEK293 cells
# An asterisk follows results filed as active; i = inactive; ? = inconclusive; · = no result shown; [ ] = dose if it differs, or a comment. In the library only some 4.6% were active in any assay of this set; here they are far more common. % is set by controls: 0 for no effect and ±100 for the full control effect; potency is the fitted concentration of half-maximal effect.
SMILES,Vaccinia mCherry,HCV inh,VACV Venus inh,LASV entry inh,MARV entry inh
Clc1ccccc1CNc1nc2ccccc2c2nc(-c3cccnc3)nn12,-14.3%,·,-4.6%,·,-3.5%[46.1 µM]
COc1cccc2[nH]c3c(N4CCc5ccccc5C4)ncnc3c12,?,11.2µM*,-24.7%[7.34 µM],?,6.8%[46.1 µM]
CSc1ccc(CCNC(=O)c2ccc(-n3c(C)cc4c3CCC(C)C4)cc2)cc1 (stereo unspecified),-0.9%,·,-8.4%,?,·
Cc1ccc(NS(=O)(=O)c2cccc(C(=O)NC3CCN(Cc4ccccc4)CC3)c2)cc1,?,12.6µM*,?,-12.5%,?
CCOC(=O)C1(Cc2cccc(OC)c2)CCN(CC=C(C)C)CC1,·,-23.9%,·,·,·
C#CCCCON=C1C[C@@H](O)[C@H](O)[C@H]2[C@@H]3C(=O)N(C4CCCCC4)C(=O)[C@@H]3CC[C@@H]12,·,·,·,·,42.8%[14.2 µM]
COc1ccccc1C(=O)Nc1nnc(SCc2cc(=O)n3ccc(C)cc3n2)s1,i,·,-4.9%,16.9%[46.1 µM],·
Cc1ccc(S(=O)(=O)N(CC(=O)N2CCCCCC2)c2ccccc2F)cc1,i,11.4%,-7.9%,10µM*,10.7%[46.1 µM]
Cc1ccsc1/C=C/c1ccc2ccccc2n1,-17.7%,14.3%,-9.3%,12.6µM*,?
CCOc1cc(/C=C2/NC(=O)N(CC(=O)Nc3cccc(C)c3)C2=O)ccc1OC,-8.2%[1.46 µM],-12.5%,-16.4%,?,?
CCOC(=O)c1ccc2ncc(C(=O)OCC)c(Nc3ccc(N4CCOCC4)cc3)c2c1,-25.7%,?,?,?,7.94µM*
CCCCOc1ccc(CS[C@@H](CC(=O)O)C(=O)O)cc1,·,·,·,·,4.6%
O=C(NCC1CCC2(CCN(Cc3cc4ccccc4o3)CC2)O1)c1ccccc1 (stereo unspecified),-4.7%,·,-0.9%,·,·
CN(C)CCCNC(=O)c1ccc(Cl)c(S(=O)(=O)N2CCCCCC2)c1,-10.8%,?,-16.6%,-0.6%,?
Cc1cccc(/C=C/C(=O)c2cc(Br)ccc(=O)c2O)c1,·,14.1µM*,-2.6%,?,?
Oc1cccc2c(CC(O)c3c[nH]c4ccccc34)ccnc12 (stereo unspecified),i,·,?,·,·
Cc1ccc(S(=O)(=O)N2CCC(CN3C(=O)c4cccc5cccc(c45)C3=O)CC2)cc1,·,?,-17.0%,-14.3%,-13.2%
N#Cc1cccc(C(c2nnnn2Cc2ccccc2)N2CCCC2)c1 (stereo unspecified),-2.0%,3.7%,-14.9%,1.8%,-0.2%
COc1ccccc1Nc1nc2ccccc2[nH]1,·,-19.5%,?,?,-21.6%[46.1 µM]
COc1cccc(Cn2cnc3c(NS(=O)(=O)c4ccc(Cl)cc4Cl)c(C)c(C)cc32)c1,·,?,·,1.6%,?
CNC(=O)c1ncccc1Nc1nc(Nc2cc3c(cc2OC)CCCN3C(=O)CN(C)C)nc2[nH]ccc12,·,·,·,3.97µM*,·
O=C(Nc1ccccn1)c1ccc(-c2ccccc2)cc1,7.3%,10µM*,-13.7%,?,1.12µM*
CCN1C(=NCCCCO)N[C@@H](CCc2ccccc2)[C@H](C(=O)OC)[C@H]1C,·,·,·,?,9.2%[14.2 µM]
CC(C)(C)NC(=O)c1nn2c(C(F)(F)F)cc(-c3ccccc3)nc2c1Br,·,-15.4%,·,·,·
O=C(Nc1scc(-c2ccc(Br)cc2)c1C(=O)O)c1ccccc1F,-10.7%,7.2%,-22.2%,?,3.16µM*
SMILES,Vaccinia mCherry,HCV inh,VACV Venus inh,LASV entry inh,MARV entry inh
CN1CCN(CCOC2c3ccccc3CSc3ccc(Cl)cc32)CC1 (stereo unspecified),?,?,?,20.6µM*,?
Cc1ccc(-n2c(O)c(/C=N/Nc3ccc(S(=O)(=O)N4CCOCC4)cc3[N+](=O)[O-])c3ccccc3c2=O)c(C)c1,i,11.2µM*,-29.8%,?,?
CC(Nc1cc(C)cc(C)c1)=[N+](C)CCNS(=O)(=O)c1ccc(Cl)cc1,?,0.9%,-11.7%,-11.7%[46.1 µM],10µM*
C/C(=N\NC(N)=S)c1cc(-c2ccccc2)c(-c2ccccc2)s1,-13.5%,6.31µM*,-5.8%,?,?
CC(=O)NC1CC2CCCC(C1)N2Cc1ccc(C)cc1 (stereo unspecified),·,10.2%,·,·,·
CN(C)CCCNc1nccc(-c2c(-c3ccc(F)cc3)nn3cc(C(F)(F)F)ccc23)n1,·,·,·,22.3µM*,·
CCN(CC)S(=O)(=O)c1ccc(O)c(NC(=O)c2cc(-c3cc(OC)c(OC)c(OC)c3)nc3ccccc23)c1,-15.4%,?,-20.5%,?,10µM*
O=C(COC(=O)/C=C/C(=O)OCC(=O)NC12CC3CC(CC(C3)C1)C2)NC12CC3CC(CC(C3)C1)C2,-6.0%,4.8%,3.3%,-20.9%,8.91µM*
COc1ccc(/C=C2\CCc3ccccc3C2=O)cc1OC,7.94µM*,-0.3%,?,1.1%,-11.2%
COc1ccc(N(CC(=O)N2CCc3ccccc3C2)S(=O)(=O)c2ccccc2)cc1,-19.7%,-15.0%,-5.4%,-25.0%,?
CC1CCCN(CCS(=O)(=O)c2ccccc2)C1 (stereo unspecified),10µM*,-5.1%,?,9.3%[46.1 µM],?
c1ccc(C(NCCNC(c2ccccc2)c2ccccc2)c2ccccc2)cc1,·,?,·,?,8.2µM*
COC(=O)c1ccc(NC(=O)CN2CCCN(Cc3ccc(Cl)cc3)S2(=O)=O)cc1,-10.2%,·,-9.6%,-0.4%[46.1 µM],·
CCOC(=O)c1[nH]c(C)c(C(=O)N2CCN(c3ccccc3)CC2)c1C,·,12.0%,·,8.6%,-17.8%
Cc1ccc(S(=O)(=O)N2CCCCC2)cc1NC(=O)CSc1ncnc2ccccc12,11.2µM*,?,?,?,?
COc1ccc(CCNC(=O)c2cc3c(=O)n4ccccc4nc3n(CC3CCCO3)c2=N)cc1OC (stereo unspecified),-9.0%,8.91µM*,6.4%,·,·
COc1ccc(CCNC(=O)c2ccc(N(C)S(=O)(=O)c3ccc(C)cc3)cc2)cc1OC,·,10µM*,·,·,·
O=C(C1=C[C@@H](c2ccc3c(c2)OCO3)C[C@@H](OCCCCO)O1)N1CCN(Cc2ccc3c(c2)OCO3)CC1,i,0.562µM*,-14.4%,·,·
Cc1sc2ncn(CC(=O)N(C)c3ccc(C(C)C)cc3)c(=O)c2c1S(=O)(=O)N1CCC(C)CC1,-14.1%,·,-9.5%,5.8%[46.1 µM],10.0%[46.1 µM]
CCCCCCNC(=O)CNC(=S)N(Cc1cccs1)C1CCCCC1,·,10µM*,·,·,·
CCC1C(=O)NCCN1Cc1ccc2c(c1)CN(Cc1ccc(F)c(OC)c1)CCO2 (stereo unspecified),-8.1%,·,5.2%,·,·
COC(=O)c1c(NC(=O)c2nc3ccccc3s2)sc2c1CC(C)(C)NC2(C)C,?,5.7%,11.2µM*,·,·
CCN(CC)C(=O)[C@H]1C[C@H](CC(=O)NCc2ccco2)C(=O)N2CCc3c([nH]c4cc(-c5ccco5)ccc34)[C@]12C,-9.4%,?,?,·,·
Cc1cccc(NC(=O)Cn2cc(S(=O)(=O)c3ccc(F)cc3)c(=O)c3cc4c(cc32)OCO4)c1,-0.1%,·,-6.9%,12.2%[46.1 µM],-24.3%[46.1 µM]

# Screening data (PubChem)
